PostGolgi yeast = growth inhibition of a yeast mutant, post-Golgi transport screen | inhibition, % at 10 µM | AID 739 | post-Golgi transport phenotypic cell assay | 0.9% of 98,000 active;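 further: yeast cells grown in 1536-well plates; yeast grown about 18 h at 30C before absorbance read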
CYP2C9 inh = blocks human cytochrome P450 2C9; P11712; 20% of 96,000 active; inhibition, % at 5 µM; AID 777; CYP2C9 Supersomes, luciferin-H conversion, luminescence;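 active means blocking of liver enzyme CYP2C9 beyond about 50% at 5 µM, limit read from the data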
Target sequence (P11712 whole entry, looked up): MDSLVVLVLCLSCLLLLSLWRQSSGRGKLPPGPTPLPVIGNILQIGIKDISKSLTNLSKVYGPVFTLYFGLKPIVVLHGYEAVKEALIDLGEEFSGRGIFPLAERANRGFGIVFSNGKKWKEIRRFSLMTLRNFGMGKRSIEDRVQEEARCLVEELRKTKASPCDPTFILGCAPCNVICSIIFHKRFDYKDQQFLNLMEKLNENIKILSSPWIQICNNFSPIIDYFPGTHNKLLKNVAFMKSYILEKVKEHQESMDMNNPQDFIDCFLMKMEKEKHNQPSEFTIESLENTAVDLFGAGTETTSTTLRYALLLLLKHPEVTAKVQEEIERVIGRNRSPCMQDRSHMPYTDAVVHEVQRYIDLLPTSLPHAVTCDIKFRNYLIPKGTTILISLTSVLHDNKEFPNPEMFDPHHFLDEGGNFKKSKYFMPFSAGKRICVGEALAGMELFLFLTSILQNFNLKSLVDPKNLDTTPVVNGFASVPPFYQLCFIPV
CYP2C19 inhib = inhibitors of human CYP2C19 | CYP2C19 Supersomes, luciferin-H EGE luminescence, 30 min | AID 778 | inhibition, % at 5 µM | 21% of 96,000 active;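 active means CYP2C19 inhibition above a set limit at 5 µM in the primary screen, cut at about 50% in these data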;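 further: plate controls were negative control wells for no effect and 2.5 mM tranylcypromine positive control for full effect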
CYP2C19 activ = cytochrome P450 2C19 (human) activation. 96,000 tested, under 10 active. AID 1025. P33261. recombinant CYP2C19, luciferin-H EGE luminescence; stronger effect = higher value; 0 = fully inhibited enzyme, 1 = untreated enzyme. activation factor at 5 µM;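 active means activation factor of at least 2 at 5 µM in the primary screen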;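 further: 0 = wells with 2.5 mM tranylcypromine and 1 = vehicle-only wells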
PostGolgi ctrl = growth of the yeast control strain, post-Golgi counter-screen | inhibition, % at 10 µM | 5% of 98,000 active | AID 738 | efflux-deficient yeast background strain, growth absorbance A615, 16 h
CYP2C9 activ = activators of human CYP2C9. P11712. recombinant CYP2C9, luciferin-H conversion, luminescence; stronger effect = higher value; factor 1 = untreated enzyme, 0 = blocked. 1.4% of 96,000 active. activation factor at 5 µM. AID 1024;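 active means activation factor of 2 or more for CYP2C9 at a 5 µM dose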;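 further: 0 = sulfaphenazole-blocked wells and 1 = vehicle-only wells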
An asterisk follows results filed as active; . = no result given. The list is not random: actives were taken first. Their share in the collection is about 32%. Unless noted, no stated cut-off is given here; in the data, active means inhibition above about 30%; inactive means the rest.

SMILES | PostGolgi yeast | CYP2C9 inh | CYP2C19 inhib | CYP2C19 activ | PostGolgi ctrl | CYP2C9 activ
O=C(c1cccc(N2C(=O)C3C4C=CC(C4)C3C2=O)c1)N1CCCCCC1 (stereo unspecified) | -3 | 20 | 22 | 0.8 | 1 | 0.8
CCCCSc1nc(O)c(Cc2ccccc2)c(=O)[nH]1 | 0 | 22 | 13 | 0.9 | 10 | 0.8
O=C(Nc1ccccc1)c1cccc(S(=O)(=O)N2CCCCC2)c1 | -2 | 48 | 58* | 0.4 | 10 | 0.5
COCCn1c(C)cc(C(=O)CSc2nc(C)cc(C)c2C#N)c1C | 1 | -14 | 78* | 0.2 | 16 | 1.1
CCOC(=O)c1c(NC(=O)c2ccoc2C)sc(C(=O)N(C)C)c1C | 8 | 83* | 57* | 0.4 | -3 | 0.2
COc1ccccc1OC(=O)C1CC(=O)N(c2ccc(Cl)cc2)C1 (stereo unspecified) | -11 | 35 | 44 | 0.6 | 8 | 0.7
COc1cc2c(cc1NC(=O)c1cccc(Br)c1)CCCC2 | -2 | -2 | -10 | 1.1 | 18 | 1
O=C(CSc1nc2ccccc2[nH]1)Nc1ccc2c(c1)OCCO2 | -4 | 72* | 38 | 0.6 | -10 | 0.3
O=C(NCc1nc2ccccc2[nH]1)c1ccc(Cl)c(S(=O)(=O)N2CCCC2)c1 | -1 | 45 | 65* | 0.3 | 3 | 0.5
O=C(CCSc1nc(-c2ccco2)cc(C(F)(F)F)n1)NCC1CCCO1 (stereo unspecified) | 3 | -39 | 67* | 0.3 | 6 | 1.4
CC1C(=O)CC(c2ccccc2)N(C)C1c1ccccc1 (stereo unspecified) | 0 | 90* | 100* | 0 | 22 | 0.1
CC(C)CCn1cnc2c(cnn2-c2ccc(F)cc2)c1=O | 0 | 30 | 25 | 0.8 | 0 | 0.7
CCOc1cccc(C(=O)Nc2ccc(N(CC)CC)cc2)c1 | 8 | -34 | 18 | 0.8 | 4 | 1.3
O=C(c1nn2cccnc2c1Cl)N1CCN(c2ccccc2)CC1 | 2 | . | . | . | 23 | .
C=CCN(c1ccc(C(=O)NCCc2ccccc2)cc1)S(C)(=O)=O | -3 | -10 | 10 | 0.9 | 7 | 1.1
COc1ccccc1NC(=O)c1ccc(S(=O)(=O)N2CCCC2)cc1 | -1 | 24 | 5 | 1 | 7 | 0.8
Cc1ccc(C(C)n2cc(C(=O)NCc3ccncc3)nn2)cc1 (stereo unspecified) | -3 | 89* | 43 | 0.6 | -1 | 0.1
COC(=O)c1nn(-c2ccccc2)c(Sc2ccc(OC)cc2)c1/C=N/O | 2 | 43 | 27 | 0.7 | 6 | 0.6
Cc1cccc(CSC2=NCCN2C(=O)C2CC2)c1 | -1 | 28 | 80* | 0.2 | -3 | 0.7
Cc1c(N2C(=O)C(C)SC23C(=O)Nc2ccccc23)c(=O)n(-c2ccccc2)n1C (stereo unspecified) | 1 | -20 | -21 | 1.2 | 4 | 1.2
O=C(NNC(=O)c1cccnc1)Nc1ccc(Cl)c(Cl)c1 | -2 | 8 | 38 | 0.6 | 16 | 0.9
Cc1cc(NC(=O)CS(=O)(=O)c2cn(Cc3ccccc3Cl)c3ccccc23)no1 | 7 | 68* | 40 | 0.6 | 1 | 0.3
COc1ccc(CNC(=O)COC(=O)c2c(-c3c(F)cccc3Cl)noc2C)cc1OC | 3 | 56* | 97* | 0 | 12 | 0.4
CC(C)=CCC(C)(C)C1OCCN1C(=O)Nc1ccccc1 (stereo unspecified) | -2 | 80* | 100* | 0 | 5 | 0.2
C=CCSc1nncn1/N=C/c1ccc(OC)cc1 | 6 | 36 | 82* | 0.2 | 0 | 0.6
SMILES | PostGolgi yeast | CYP2C9 inh | CYP2C19 inhib | CYP2C19 activ | PostGolgi ctrl | CYP2C9 activ
COc1ccc(-c2nc3ccccc3n2Cc2ccccc2)cc1 | 20 | 96* | 76* | 0.2 | 55* | 0
CC(=O)N1CCC2(CC1)CC(=O)c1cc(OCC(=O)NCc3ccco3)ccc1O2 | -6 | -31 | 7 | 0.9 | 2 | 1.3
CCOC(=O)Cc1csc(NC(=O)CSc2nnc(C(C)C)n2CC)n1 | 8 | . | . | . | 1 | .
CCCCP(=O)(CCCC)c1ccccc1C(=O)O | 2 | -11 | -20 | 1.2 | -8 | 1.1
Cc1ccc(C)c(S(=O)(=O)NCc2ccncc2)c1 | 1 | 30 | 83* | 0.2 | -1 | 0.7
Cc1nn(C)c(C)c1S(=O)(=O)N(CC(=O)N1CCc2ccccc21)c1ccc(C(C)C)cc1 | -15 | 74* | 59* | 0.4 | 18 | 0.3
O=C(CSc1ncc(-c2ccc(F)cc2)[nH]1)NCc1ccco1 | -2 | 18 | 44 | 0.6 | 4 | 0.8
O=C(OCC(=O)N1CCc2ccccc21)C1=COCCO1 | 1 | . | . | . | 2 | .
C/C(=N\NC(=S)Nc1cccc(C)c1)c1ccccc1 | -1 | 0 | 33 | 0.7 | 33* | 1
